Consider 38 molecules from the supplement of paper PMC9588786.

Molecules are shown by their SMILES. Values joined by “and” are separate entries in the source; they are usually repeats but may differ in a detail not shown here. Equal values may be shown once. ± gives the standard deviation of the averaged measurements.
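Further: viability read as CCK-8 absorbance at 450 nm in cells co-exposed to the GPX4 inhibitor RSL3, relative to a 0.01% DMSO vehicle control.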

For this experiment, the system named is HT-1080. The experiment can be described thus: relative cell viability with RSL3 co-treatment (fraction of control); higher = stronger protection from RSL3-induced ferroptosis (higher viability). The settings on record: 10 µM.
In the case of `CN1CCC(Nc2nc(Nc3ccc(Oc4ccccc4)cc3)c3c(=O)[nH]cc(Br)c3n2)CC1`, the relative cell viability was 0.68 ± 0.087.
Under `COc1cc(F)c(F)c(Nc2ccc(I)cc2F)c1NS(=O)(=O)C1(C[C@H](O)CO)CC1` [Refametinib (RDEA119, Bay 86-9766)] stands 0.92 ± 0.01.
Under `Cc1cc(F)c(Nc2ncnc3cc(OCc4ccccc4)ccc23)cc1O` stands 0.797 ± 0.021; under `CO[C@@H](C)Cn1c(=O)n(C)c2cnc3ccc(-c4cncc(C(C)(C)O)c4)cc3c21`, 0.457 ± 0.13.
For `CNc1nc(-c2ccc3c(N)n[nH]c3c2)cc(N2C[C@@H](C(=O)NC3CCCCC3)CC[C@H]2C)n1`, the relative cell viability is 0.647 ± 0.13.
As for `COc1cc(Nc2ncc(F)c(Nc3ccc4c(n3)NC(=O)C(C)(C)O4)n2)cc(OC)c1OC`, the relative cell viability was 0.88 ± 0.095.
As to `Nc1cccc(-c2cc3c(Oc4cccc(O)c4)ncnc3[nH]2)c1`, the relative cell viability was determined as 0.483 ± 0.046.
For `Nc1ccc(-c2ccc3ncc4ccc(=O)n(-c5cccc(C(F)(F)F)c5)c4c3c2)cn1` [Torin 2], the relative cell viability was found to be 0.687 ± 0.047.
For `Cc1c[nH]c2nc(Nc3ccc(N4CCN(C)CC4)c(F)c3)nc(-c3cccc(CC#N)c3)c12`, the relative cell viability was determined as 0.123 ± 0.1.
For the molecule `COc1cc(Nc2ncc(F)c(Nc3ccc4c(n3)NC(=O)C(C)(C)O4)n2)cc(OC)c1OC` [R406 (free base)], the relative cell viability was 0.79 ± 0.02.
In the case of `CCNC(=O)Nc1ccc(-c2nc3c(c(N4CCOC[C@@H]4C)n2)CCN(C2COC2)C3)cc1`, the relative cell viability worked out at 0.503 ± 0.2.
The value for `CNC(=O)c1cccc(-c2ccc3c(N4CCOC[C@@H]4C)nc(N4CCOC[C@@H]4C)nc3n2)c1` [Vistusertib (AZD2014)] was 0.52 ± 0.18; that for `CN1CCN(c2ccc(C(=O)Nc3n[nH]c4ccc(Cc5cc(F)cc(F)c5)cc34)c(NC3CCOCC3)c2)CC1` [Entrectinib (RXDX-101)] was 0.537 ± 0.045; that for `O=c1c(O)c(-c2ccc(O)c(O)c2)oc2cc(O)cc(O)c12` [Quercetin] was 0.703 ± 0.074.
The value for `CN(C)CCOc1ccc(-c2nc(-c3ccncc3)c(-c3ccc4c(c3)CC/C4=N\O)[nH]2)cc1` was 0.833 ± 0.1; that for `CN1CCN(Cc2ccc(-c3cnc4[nH]cc(-c5ccc6[nH]ccc6c5)c4c3)cc2)CC1` was 0.497 ± 0.04.
Take `COc1ccc(CNC(=O)Nc2ncc([N+](=O)[O-])s2)cc1`: the relative cell viability stood at 0.45 ± 0.03.
As to `Cn1ncc(Cl)c1-c1cc(C(=O)N[C@H](CN)Cc2ccc(F)c(F)c2)oc1Cl`, the relative cell viability worked out at 0.753 ± 0.07.
As for `Cc1cc(C)c(/C=C2\C(=O)Nc3ccccc32)[nH]1` [Semaxanib (SU5416)], the relative cell viability came to 0.983 ± 0.15.
The value for `CC(C)(CCCCCC(O)CCCCCC(C)(C)C(=O)O)C(=O)O` was 0.843 ± 0.078; that for `CNC(=O)c1ccccc1Nc1nc(Nc2ccc(N3CCOCC3)cc2OC)ncc1Cl` was 0.247 ± 0.07; that for `COc1ccc(F)c(F)c1C(=O)c1cnc(NC2CCN(S(C)(=O)=O)CC2)nc1N` was 0.577 ± 0.15.
Take `COc1cccc2cc(-c3nc([C@H]4CC[C@H](C(=O)O)CC4)n4ncnc(N)c34)[nH]c12`: the relative cell viability stood at 0.7 ± 0.07.
For `Cc1ccc(NC(=O)c2cccc(C(C)(C)C#N)c2)cc1Nc1ccc2ncn(C)c(=O)c2c1`, the relative cell viability was determined as 0.507 ± 0.047.
`Cc1cc(Nc2cc(N3CCN(C)CC3)nc(/C=C/c3ccccc3)n2)n[nH]1`: the relative cell viability amounted to 0.203 ± 0.1.
Under `N#CC1(c2ccc(NC(=O)c3cccnc3NCc3ccncc3)cc2)CCCC1` [Apatinib] stands 0.643 ± 0.046; under `CCCCCCCCCCCCCCCCCCOP(=O)([O-])OC1CC[N+](C)(C)CC1` [Perifosine (KRX-0401)], 0.463 ± 0.18.
As to `NC(=O)c1ncn([C@@H]2O[C@H](CO)[C@@H](O)[C@H]2O)c1N` [AICAR (Acadesine)], the relative cell viability was 1.03 ± 0.011.
`C[C@@H]1CCN(C(=O)CC#N)C[C@@H]1N(C)c1ncnc2[nH]ccc12`: the relative cell viability was 0.75 and 0.64.
Under `COc1cc2ncnc(Oc3ccc(CC(=O)Nc4cnn(C(C)C)c4)cc3)c2cc1OC` stands 0.643 ± 0.33; under `C#Cc1cccc(Nc2ncnc3cc(OCCOC)c(OCCO)cc23)c1`, 0.597 ± 0.081.
As to `CCc1nc(-c2cccc(C)c2)c(-c2ccnc(NC(=O)c3ccccc3)c2)s1`, the relative cell viability is 0.783 ± 0.1.
In the case of `CCCNC(=O)c1cn2ncnc(Nc3cc(C(=O)NC4CC4)ccc3C)c2c1C`, the relative cell viability was 0.78 ± 0.04.
On to `O=C1Nc2ccc(I)cc2/C1=C/c1cc(Br)c(O)c(Br)c1`, for which the relative cell viability is 0.573 ± 0.2.
For `CC[C@@H]1C(=O)N(C)c2cnc(Nc3ccc(C(=O)N[C@H]4CC[C@H](N5CCN(CC6CC6)CC5)CC4)cc3OC)nc2N1C(C)C` [Volasertib (BI 6727)], the relative cell viability came out at 0.397 ± 0.15.
Turning to `O=C1NC(=O)C(c2ccccc2[N+](=O)[O-])=C1Nc1ccc(O)c(Cl)c1`, the relative cell viability amounted to 0.847 ± 0.031.
With `CCOc1cc(N2CCC(O)CC2)ccc1Nc1ncc2c(n1)N(C)c1ccccc1C(=O)N2C`, the relative cell viability worked out at 0.793 ± 0.015.
Under `CNC(=O)c1nn(C)c2c1C(C)(C)Cc1cnc(Nc3ccc(N4CCN(C)CC4)cc3)nc1-2` stands 0.723 ± 0.16.
